Drawing on the supplement of paper PMC10849652, this text covers log2 fold change for 32 targets.

The full data set covers some 8,800 targets. This sample favours those with a hit. About 0.5% of all pairs of compound and target were hits. Values without a mark were called inactive.

Common to all, as to experiment: log2 fold change, soluble protein after heating vs DMSO (PISA); higher = thermal stabilisation; K562 lysate, 10 uM; active = over 0.2 and 3.5 SD of the protein, either way, in both replicates (recomputed)
Compound in assay [1]: NCC(=O)Nc1ccc(-n2nc(C(F)(F)F)cc2-c2ccc3c(ccc4ccccc43)c2)cc1
In outline: (§1)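 Pellets of K562 cells were dounce-homogenised in PBS pH 7.4 with 1 mM MgCl2, and the crude extract was held at 1 mg/mL protein for a 30 min treatment with 10 μM compound. Aliquots were heated for 3 min over 48°C-58°C and pooled before NP-40 was added to 0.5% at 4°C. The supernatant from 21,000xg for 90 min was quantified by TMTpro 16plex LC-MS/MS with channel sums equalised. Values are reported from duplicates as log-two fold change in thermal stability relative to solvent controls.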

Compound in a further assay: O=C(CCCCCCC(=O)Nc1ccccc1)NO [vorinostat]
In outline:
as §1

Compound in a further assay: O=C(O)c1ccc2c(c1)nc(Nc1cccc(Cl)c1)c1ccncc12 [silmitasertib]
A digest of the protocol:
as §1

Compound in assay [2]: O=C1NC(=O)C(c2cnc3ccccn23)=C1c1cn2c3c(cc(F)cc13)CN(C(=O)N1CCCCC1)CC2
A digest of the protocol: as §1

Compound in another assay: c1cn2cc(-c3ccc4cn[nH]c4c3)nc(Nc3ccc(N4CCOCC4)cc3)c2n1 [entospletinib]
In outline: as §1

UniProt Q8IUH5, sequence (Q8IUH5 whole entry, looked up): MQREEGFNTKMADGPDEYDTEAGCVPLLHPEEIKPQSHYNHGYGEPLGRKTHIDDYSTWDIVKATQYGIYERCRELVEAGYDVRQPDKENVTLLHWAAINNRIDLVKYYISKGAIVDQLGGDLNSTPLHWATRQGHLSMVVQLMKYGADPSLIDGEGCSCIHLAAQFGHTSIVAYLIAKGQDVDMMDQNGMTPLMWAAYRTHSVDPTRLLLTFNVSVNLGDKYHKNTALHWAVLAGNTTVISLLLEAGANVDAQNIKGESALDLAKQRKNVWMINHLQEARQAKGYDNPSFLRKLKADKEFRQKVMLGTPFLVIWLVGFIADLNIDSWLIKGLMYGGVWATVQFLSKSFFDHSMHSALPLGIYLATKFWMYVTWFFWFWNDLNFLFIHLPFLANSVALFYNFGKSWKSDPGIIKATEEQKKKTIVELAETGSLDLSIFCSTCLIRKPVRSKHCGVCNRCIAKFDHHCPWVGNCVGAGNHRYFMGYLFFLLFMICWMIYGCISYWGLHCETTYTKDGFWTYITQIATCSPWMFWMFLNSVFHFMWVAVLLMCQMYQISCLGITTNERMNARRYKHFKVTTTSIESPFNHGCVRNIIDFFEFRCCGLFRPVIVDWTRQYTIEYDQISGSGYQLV
UniProt O00258, sequence (O00258 whole entry, looked up): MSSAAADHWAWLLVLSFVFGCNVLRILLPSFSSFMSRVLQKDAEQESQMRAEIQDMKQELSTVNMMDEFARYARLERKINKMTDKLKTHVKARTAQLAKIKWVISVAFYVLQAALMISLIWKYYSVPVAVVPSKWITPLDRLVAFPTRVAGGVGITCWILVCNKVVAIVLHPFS
UniProt P42768, sequence (P42768 whole entry, looked up): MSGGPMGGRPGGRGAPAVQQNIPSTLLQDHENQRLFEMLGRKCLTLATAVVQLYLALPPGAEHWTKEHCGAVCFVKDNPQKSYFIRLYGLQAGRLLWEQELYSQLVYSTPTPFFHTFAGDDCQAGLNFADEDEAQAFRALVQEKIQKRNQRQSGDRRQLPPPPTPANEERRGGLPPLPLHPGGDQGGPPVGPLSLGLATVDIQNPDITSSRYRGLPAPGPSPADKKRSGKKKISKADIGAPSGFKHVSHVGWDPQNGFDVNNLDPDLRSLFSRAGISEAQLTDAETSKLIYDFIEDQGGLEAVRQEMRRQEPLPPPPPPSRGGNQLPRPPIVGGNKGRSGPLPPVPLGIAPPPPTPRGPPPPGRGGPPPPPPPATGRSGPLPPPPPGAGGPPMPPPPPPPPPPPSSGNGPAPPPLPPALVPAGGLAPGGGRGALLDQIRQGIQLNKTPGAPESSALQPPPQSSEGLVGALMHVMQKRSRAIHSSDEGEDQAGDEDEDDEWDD
UniProt Q5T200, sequence (Q5T200 whole entry, looked up): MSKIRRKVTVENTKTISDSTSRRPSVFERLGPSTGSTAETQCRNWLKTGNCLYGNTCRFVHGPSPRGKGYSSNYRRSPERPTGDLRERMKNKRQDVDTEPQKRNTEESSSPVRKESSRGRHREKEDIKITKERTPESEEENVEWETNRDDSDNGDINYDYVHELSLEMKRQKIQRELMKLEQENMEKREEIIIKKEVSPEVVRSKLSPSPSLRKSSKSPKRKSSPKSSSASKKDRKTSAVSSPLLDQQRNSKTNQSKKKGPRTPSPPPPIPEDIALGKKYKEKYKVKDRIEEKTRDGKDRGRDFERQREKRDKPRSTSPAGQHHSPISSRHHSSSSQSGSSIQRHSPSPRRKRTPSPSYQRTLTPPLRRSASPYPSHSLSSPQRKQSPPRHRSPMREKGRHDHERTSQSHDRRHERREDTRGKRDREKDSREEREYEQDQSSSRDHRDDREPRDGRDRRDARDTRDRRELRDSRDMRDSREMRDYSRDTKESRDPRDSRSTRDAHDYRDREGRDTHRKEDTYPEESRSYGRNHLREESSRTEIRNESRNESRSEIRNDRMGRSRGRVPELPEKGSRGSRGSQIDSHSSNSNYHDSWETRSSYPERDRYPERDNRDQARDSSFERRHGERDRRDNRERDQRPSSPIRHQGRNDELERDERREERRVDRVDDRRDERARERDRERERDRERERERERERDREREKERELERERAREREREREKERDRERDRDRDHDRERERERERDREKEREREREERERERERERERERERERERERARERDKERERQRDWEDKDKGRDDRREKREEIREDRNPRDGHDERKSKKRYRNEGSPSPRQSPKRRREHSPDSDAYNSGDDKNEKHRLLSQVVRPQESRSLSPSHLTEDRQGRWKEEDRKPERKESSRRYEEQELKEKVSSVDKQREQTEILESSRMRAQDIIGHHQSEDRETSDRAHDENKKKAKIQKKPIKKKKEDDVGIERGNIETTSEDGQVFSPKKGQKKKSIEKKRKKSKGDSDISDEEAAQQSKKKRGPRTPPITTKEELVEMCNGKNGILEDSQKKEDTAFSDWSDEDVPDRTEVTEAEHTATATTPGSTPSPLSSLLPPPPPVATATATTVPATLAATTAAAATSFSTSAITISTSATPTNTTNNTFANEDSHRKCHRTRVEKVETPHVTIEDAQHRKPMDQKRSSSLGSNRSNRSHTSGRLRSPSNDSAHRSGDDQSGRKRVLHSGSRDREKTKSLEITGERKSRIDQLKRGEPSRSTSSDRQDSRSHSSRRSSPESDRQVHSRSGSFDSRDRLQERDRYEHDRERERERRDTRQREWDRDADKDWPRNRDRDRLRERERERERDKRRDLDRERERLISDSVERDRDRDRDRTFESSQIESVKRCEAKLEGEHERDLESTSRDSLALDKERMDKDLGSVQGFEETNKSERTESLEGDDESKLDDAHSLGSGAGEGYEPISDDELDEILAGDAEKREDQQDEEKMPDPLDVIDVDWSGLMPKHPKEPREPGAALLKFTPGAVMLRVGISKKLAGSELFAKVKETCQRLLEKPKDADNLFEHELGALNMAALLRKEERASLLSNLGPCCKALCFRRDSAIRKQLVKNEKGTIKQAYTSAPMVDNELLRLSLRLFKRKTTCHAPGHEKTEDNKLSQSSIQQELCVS
UniProt P49750, sequence (P49750 whole entry, looked up): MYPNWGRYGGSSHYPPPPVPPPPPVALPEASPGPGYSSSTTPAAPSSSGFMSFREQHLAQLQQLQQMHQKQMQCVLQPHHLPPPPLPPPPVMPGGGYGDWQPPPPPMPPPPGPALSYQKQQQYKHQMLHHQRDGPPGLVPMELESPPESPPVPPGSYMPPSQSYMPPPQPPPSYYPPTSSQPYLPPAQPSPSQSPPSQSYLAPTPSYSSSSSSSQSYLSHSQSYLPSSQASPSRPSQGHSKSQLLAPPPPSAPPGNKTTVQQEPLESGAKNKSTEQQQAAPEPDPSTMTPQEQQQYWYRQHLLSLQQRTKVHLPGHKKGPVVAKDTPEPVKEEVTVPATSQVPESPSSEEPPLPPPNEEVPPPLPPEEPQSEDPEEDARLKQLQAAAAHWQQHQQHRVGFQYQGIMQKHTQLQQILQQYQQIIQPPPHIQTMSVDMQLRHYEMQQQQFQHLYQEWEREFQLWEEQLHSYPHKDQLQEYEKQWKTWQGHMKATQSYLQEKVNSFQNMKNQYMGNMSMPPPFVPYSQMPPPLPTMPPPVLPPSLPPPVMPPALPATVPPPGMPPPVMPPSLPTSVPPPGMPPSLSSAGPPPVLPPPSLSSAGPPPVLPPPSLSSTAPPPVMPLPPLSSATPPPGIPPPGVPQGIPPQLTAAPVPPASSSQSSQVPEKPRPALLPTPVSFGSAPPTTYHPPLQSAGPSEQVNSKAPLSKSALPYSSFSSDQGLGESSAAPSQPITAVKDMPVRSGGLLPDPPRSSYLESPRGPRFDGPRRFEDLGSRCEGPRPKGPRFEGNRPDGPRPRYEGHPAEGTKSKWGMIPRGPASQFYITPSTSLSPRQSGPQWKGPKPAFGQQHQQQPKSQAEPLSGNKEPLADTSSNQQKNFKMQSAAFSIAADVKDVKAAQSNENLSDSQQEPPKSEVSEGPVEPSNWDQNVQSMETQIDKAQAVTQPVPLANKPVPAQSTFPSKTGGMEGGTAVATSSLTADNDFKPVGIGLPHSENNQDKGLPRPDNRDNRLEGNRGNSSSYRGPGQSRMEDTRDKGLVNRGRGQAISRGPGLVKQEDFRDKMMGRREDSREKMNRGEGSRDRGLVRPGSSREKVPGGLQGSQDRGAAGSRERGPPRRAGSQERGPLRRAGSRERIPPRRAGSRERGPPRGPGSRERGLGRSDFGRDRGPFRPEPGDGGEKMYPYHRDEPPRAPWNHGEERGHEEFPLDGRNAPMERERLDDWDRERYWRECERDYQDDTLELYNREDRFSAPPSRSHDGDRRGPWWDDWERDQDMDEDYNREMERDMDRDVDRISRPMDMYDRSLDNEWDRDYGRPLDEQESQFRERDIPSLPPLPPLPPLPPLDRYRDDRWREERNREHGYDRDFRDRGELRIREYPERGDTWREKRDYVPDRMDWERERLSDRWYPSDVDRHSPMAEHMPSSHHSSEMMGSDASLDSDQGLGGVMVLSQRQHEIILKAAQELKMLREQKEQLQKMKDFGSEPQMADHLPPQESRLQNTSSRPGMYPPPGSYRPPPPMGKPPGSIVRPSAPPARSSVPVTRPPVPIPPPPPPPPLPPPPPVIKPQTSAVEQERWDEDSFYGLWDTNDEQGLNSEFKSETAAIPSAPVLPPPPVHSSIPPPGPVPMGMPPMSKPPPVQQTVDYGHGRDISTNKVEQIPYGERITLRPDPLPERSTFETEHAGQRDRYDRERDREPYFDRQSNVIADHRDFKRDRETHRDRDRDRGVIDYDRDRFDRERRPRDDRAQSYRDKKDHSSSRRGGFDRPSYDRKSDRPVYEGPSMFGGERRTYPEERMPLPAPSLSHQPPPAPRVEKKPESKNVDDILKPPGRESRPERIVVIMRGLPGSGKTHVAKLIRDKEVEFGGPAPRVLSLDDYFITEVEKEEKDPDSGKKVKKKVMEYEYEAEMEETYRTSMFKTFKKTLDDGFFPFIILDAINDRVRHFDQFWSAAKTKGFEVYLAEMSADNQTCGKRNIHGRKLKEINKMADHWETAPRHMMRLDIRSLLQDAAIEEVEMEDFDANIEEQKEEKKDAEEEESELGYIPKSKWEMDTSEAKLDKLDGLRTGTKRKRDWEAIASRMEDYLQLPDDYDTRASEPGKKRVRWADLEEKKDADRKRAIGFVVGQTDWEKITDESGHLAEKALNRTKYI

As to VASP (UniProt P50552), the log2 fold change is 0.035 in assay [1]; 0.015 in the assay with vorinostat; 0.015 with silmitasertib; 0.01 in assay [2]; -0.013 with entospletinib.
For ZC3H13 (UniProt Q5T200), the log2 fold change is 0.174 in assay [1]; -0.052 with vorinostat; -0.008 with silmitasertib; -0.104 in assay [2]; 0.001 with entospletinib.
For the target ZNF652 (UniProt Q9Y2D9), in assay [2], the log2 fold change was -0.042.
Take WDR45 isoform 2 (UniProt Q9Y484): the log2 fold change in assay [1] is 0.018; with vorinostat, 0.025; with silmitasertib, 0.016; in assay [2], 0; with entospletinib, 0.009.
As for ZZEF1 (UniProt O43149), the log2 fold change in assay [1] was 0.02; with vorinostat, -0.263 (active); with silmitasertib, 0.011; in assay [2], 0.012; in the assay with entospletinib it was 0.004.
As to VASN (UniProt Q6EMK4), the log2 fold change is 0.233 in the assay with vorinostat, -0.263 in the assay with silmitasertib and -0.027 with entospletinib.
As for WIPI1 (UniProt Q5MNZ9), the log2 fold change with vorinostat was 0.088; in the assay with silmitasertib it was -0.051; in assay [2], 0.026; in the assay with entospletinib it was -0.001.
With UTP18 (UniProt Q9Y5J1), the log2 fold change in assay [1] was 0.045; with vorinostat it was -0.078; with silmitasertib, -0.014; in assay [2] it was 0.029; with entospletinib it was -0.136.
On to USP48 isoform 8 (UniProt Q86UV5), for which the log2 fold change is 0.014 in assay [1]; -0.474 (active) in the assay with vorinostat; 0.009 with silmitasertib; -0.022 in assay [2]; 0.021 with entospletinib.
With ZYG11A (UniProt Q6WRX3), the log2 fold change with vorinostat was 0.719 (active); in the assay with silmitasertib it was 0.17.
Turning to WRB (UniProt O00258), the log2 fold change is 0.082 in assay [1]; 0.131 in the assay with vorinostat; -0.055 with silmitasertib; -0.012 in assay [2]; 0.146 in the assay with entospletinib.
Taken in the same sequence, the figures for ZC3HC1 (UniProt Q86WB0) were 0.021, -0.368 (active), -0.034, -0.03 and 0.01.
Consider ZSCAN26 (UniProt Q16670), for which, in assay [2], the log2 fold change is -0.024.
YLPM1 (UniProt P49750): the log2 fold change is 0.013 in assay [1]; -0.126 in the assay with vorinostat; -0.011 with silmitasertib; 0.017 in assay [2]; -0.004 in the assay with entospletinib.
For ZSCAN21 (UniProt Q9Y5A6), the log2 fold change in the assay with entospletinib is -0.208.
Consider ZNF281 (UniProt Q9Y2X9), for which the log2 fold change in the assay with vorinostat is -0.403 (active); with silmitasertib it was -0.084; in assay [2], -0.072.
Regarding VRK2 (UniProt Q86Y07), the log2 fold change in assay [1] is -0.158; with vorinostat, -0.166; with silmitasertib, -0.022; in assay [2], 0.039; in the assay with entospletinib, -0.064.
On to VTN (UniProt P04004), for which the log2 fold change in assay [1] was 0.126; in the assay with vorinostat, -0.07; with silmitasertib, -0.076; in assay [2], -0.085; with entospletinib, -0.146.
Regarding ZNF346 (UniProt Q9UL40), the log2 fold change with vorinostat is 0.137; with silmitasertib it was 0.018; in assay [2] it was -0.05; with entospletinib, 0.02.
On to WAS (UniProt P42768), for which the figures for the log2 fold change with vorinostat, with silmitasertib and in the assay with entospletinib were -0.07, 0.025 and -0.055, respectively.
Consider UNKL (UniProt E9PDK2), for which the values for the log2 fold change (in assay [1]; in assay [2]; in the assay with entospletinib) were -0.336, 0.003 and 0.108, respectively.
As for ZC2HC1A (UniProt Q96GY0), the log2 fold change in assay [1] is 0.104; with vorinostat it was -0.066; with silmitasertib, 0.054; in assay [2] it was -0.008; in the assay with entospletinib, -0.005.
Take WDR36 (UniProt Q8NI36): the log2 fold change in assay [1] is -0.051; with vorinostat it was -0.345 (active); in the assay with silmitasertib it was 0.044; in assay [2], 0.028; with entospletinib, -0.011.
For the target VPS37B (UniProt Q9H9H4), the log2 fold change in assay [1] is 0.029; with vorinostat, -0.349 (active); in the assay with silmitasertib, 0.045; in assay [2], -0.035; in the assay with entospletinib, -0.058.
Taken in the same sequence, the figures for USP34 (UniProt Q70CQ2) were 0.005, -0.208 (active), 0.05, -0.012 and -0.005.
With VPS4A (UniProt Q9UN37), the log2 fold change was -0.026 in assay [1]; -0.356 (active) with vorinostat; 0.059 with silmitasertib; -0.013 in assay [2]; 0.038 with entospletinib.
Take UNC13A (UniProt Q9UPW8): the log2 fold change in the assay with vorinostat was -0.485; in the assay with silmitasertib it was 0.078.
In the case of WAC isoform 5 (UniProt Q9BTA9), the values for the log2 fold change with vorinostat and with silmitasertib were -0.002 and 0.351, respectively.
For VPS16 (UniProt Q9H269), the log2 fold change in assay [1] was -0.047; with vorinostat, -0.543 (active); in the assay with silmitasertib, 0.076; in assay [2], -0.01; in the assay with entospletinib, 0.03.
Turning to ZDHHC17 (UniProt Q8IUH5), the log2 fold change in assay [1] is 0.065; in assay [2], -0.067; in the assay with entospletinib, 0.009.
As to WRN (UniProt Q14191), the log2 fold change was 0.003 in assay [1]; -0.282 (active) with vorinostat; 0.035 with silmitasertib; -0.013 in assay [2]; -0.005 with entospletinib.
In the case of YBEY (UniProt P58557), the log2 fold change in assay [1] is 0.035; with vorinostat it was -0.136; with silmitasertib, 0.063; with entospletinib it was 0.029.
